# From PubChem BioAssay AID430 (Sanford-Burnham Center for Chemical Genomics, 2006)
# Hit rate of the full screen: of about 63,000 compounds, about 1,100 (1.7%) were called active. Cut-off read from the data, not from the text of the source: active = cytotoxicity above about 50%; inactive = the rest. The list comes from a sample in which actives are over-represented; it also holds similar structures and randomly drawn compounds. Entries with a potency or affinity are not part of this list.
# Assay: HPDE-C7 pancreatic duct cell viability loss – fluorescence, HTS (AID 430);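 note: cells exposed to compound for 48 hours before viability readout; 0% = vehicle and 100% = reference cytotoxic drug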
# Settings: HPDE-C7 pancreatic duct cells viability, at 10 µM, hits give high values
row,SMILES,cytotoxicity
1,CCOc1ccc(C)cc1S(=O)(=O)NC1CCCCC1,4.3% (inactive)
2,CCCc1[nH]nc2c1C1(C(=O)N(C(C)C)c3ccccc31)C(C#N)=C(N)O2 (configuration not stated),-41.8% (inactive)
3,Cc1cccc(CN2CCN(C(=O)c3ccccc3F)CC2)c1,5.3% (inactive)
4,COc1ccc(CNC(=O)c2cc(-c3ccccc3OC)on2)cc1,-1.1% (inactive)
5,Cc1cc(NC(=O)C(C)(C)C)no1,-22.1% (inactive)
6,CS(=O)(=O)N1CCc2cc(C(=O)O)ccc21,-2.9% (inactive)
7,CCCCCOC(=O)c1[nH]c2c(c1C)C(=O)CC(c1ccco1)C2 (configuration not stated),68.9% (active)
8,O=C(C1CCN(S(=O)(=O)c2ccc(Br)s2)CC1)N1CCc2ccccc21,10.9% (inactive)
9,C=C(C)COc1ccc(-c2nc(N)nc(C)c2Oc2ccccc2OC)c(O)c1,-1.3% (inactive)
10,O=C(NCCCO)c1nc2ccccc2s1,5.3% (inactive)
11,CN1C(=O)C(O)(CC(=O)c2cccc(-n3cccc3)c2)c2ccccc21 (configuration not stated),-0.5% (inactive)
12,O=C(NC1CCN(C(=O)N2c3ccccc3Sc3ccccc32)CC1)c1ccco1,-12.6% (inactive)
13,CCOC(=O)c1csc(Nc2nc3ccc(F)cc3s2)n1,40.1% (inactive)
14,Cc1ccccc1-c1noc(-c2ccc(O)cc2)n1,52.8% (active)
15,O=C(Nc1ccccc1N1CCN(C(=O)c2ccc(Cl)cc2)CC1)c1cc2ccccc2o1,-2.7% (inactive)
16,CC(C)Oc1ccccc1C1CC(=O)Nc2cc3c(cc21)OCCO3 (configuration not stated),56.4% (active)
17,COC(=O)c1ccccc1NC(=O)Cn1cc2c(n1)CCC(C)C2 (configuration not stated),-7.1% (inactive)
18,COc1ccc(Nc2nc(N)nc(CSc3n[nH]c(-c4ccccc4)n3)n2)cc1,-20.3% (inactive)
19,COc1cccc(C2CC(=O)Nc3cc4c(cc32)OCCO4)c1OC(C)C (configuration not stated),27.3% (inactive)
20,Cc1ccc(Cl)c(Nc2ccccc2C(=O)O)c1Cl,66.2% (active)
21,CCCC(=O)n1nc(-c2ccc(OC)cc2)nc1N,11.5% (inactive)
22,CSc1nnc2c(n1)OC(C1CC=C(C)CC1)Nc1ccccc1-2 (configuration not stated),2.9% (inactive)
23,NC(=O)c1ccccc1NS(=O)(=O)Cc1ccc(Cl)cc1,0% (inactive)
24,Cc1ccc(S(=O)(=O)N(CCC#N)CCN2CCCC2)cc1,-4.9% (inactive)
25,C=C(C)COc1ccc(-c2nc(N)ncc2Oc2ccc(OC)cc2)c(O)c1,-10.3% (inactive)

row,SMILES,cytotoxicity
1,COc1ccc(C(=O)NCCn2cc(SCC(=O)Nc3cc(C)on3)c3ccccc32)cc1OC,-41% (inactive)
2,Cc1ccc(CCNC(=O)C2CCCN(c3nc4ccccc4o3)C2)cc1 (configuration not stated),-18% (inactive)
3,COc1cnn(-c2ccccc2)c(=O)c1N(C)C,-1.2% (inactive)
4,COc1ccc(C(C(=O)OC(C)CN(C)C)c2ccccc2)cc1 (configuration not stated),4.3% (inactive)
5,Cn1c(C(=O)N2CCCC2)cc2c(=O)n(C)c3ccccc3c21,14.1% (inactive)
6,CC(=O)c1cc2c(cc1NC(=O)C1CC=CCC1C(=O)O)OCO2 (configuration not stated),-5.7% (inactive)
7,COc1ccc(C2=NOC(C(=O)NCc3ccc(F)cc3)C2)cc1OC (configuration not stated),55.2% (active)
8,N#CC1=C2SCC(O)(c3ccccc3)N2C(=O)CC1c1ccccc1 (configuration not stated),70% (active)
9,Cc1oc(C)c2c(=O)ccc3c(c12)OC(N)=C(C#N)C3c1ccccc1 (configuration not stated),-51.8% (inactive)
10,C=C(C)COc1ccc(-c2[nH]ncc2-c2ccc(OC)c(OC)c2)c(O)c1,13.3% (inactive)
11,CCC1CCCCN1S(=O)(=O)c1ccc(C(=O)Nc2nnc(-c3ccccc3Cl)o2)cc1 (configuration not stated),67.6% (active)
12,Cc1cccc(C)c1NC(=O)C(c1ccccc1)N1CCC2(CC1)OCCO2 (configuration not stated),9.2% (inactive)
13,N#CC(C#N)=c1ccc2c(c1)N1C3=C(CCCC3)CC3CCCCC31N=2 (configuration not stated),72% (active)
14,Cc1cc(C(=O)COC(=O)c2ccc3c(c2)OCO3)c(C)n1Cc1cccs1,-3.8% (inactive)
15,c1ccc(Cn2ncc3c(NCc4ccco4)ncnc32)cc1,8.9% (inactive)
16,Nc1nc(Cl)nc2c1ncn2[C@@H]1O[C@H](CO)[C@@H](O)[C@H]1O,8.6% (inactive)
17,CCc1[nH]c(C)c(C(C)=O)c1C,59.8% (active)
18,Cc1ccc(S(=O)(=O)NCC(C)NS(=O)(=O)c2ccc(C)cc2)cc1 (configuration not stated),-44.3% (inactive)
19,Cc1cccnc1Nc1nc(-c2ccc(O)cc2O)cs1,67.2% (active)
20,COc1ccccc1Nc1nc(C2(C)CCC(=O)O2)cs1 (configuration not stated),6.8% (inactive)
21,CC(=O)c1c(C)[nH]c(C(=O)N2CCN(c3ncccn3)CC2)c1C,2.1% (inactive)
22,CCN(CCO)C(=O)C12CCC(C)(C(=O)C1)C2(C)C (configuration not stated),5.2% (inactive)
23,O=C(c1ccco1)N1CCN(C(=O)c2ccccc2OC(=O)C23CC4CC(CC(C4)C2)C3)CC1,-9.7% (inactive)
24,O=C(O)CCC(=O)Nc1ccc(C(=O)OC2CCCCC2)cc1,-4.7% (inactive)
25,Cc1nc2cc(C(=O)OCC(=O)N(CC(C)C)C3CCS(=O)(=O)C3)ccc2n1-c1ccccc1 (configuration not stated),-10.3% (inactive)

row,SMILES,cytotoxicity
1,CCOC(=O)CC(=O)CSc1[nH]c(=O)cc(C)c1C#N,-1.4% (inactive)
2,O=C(NC(O)C(=O)c1cccs1)c1cccnc1 (configuration not stated),-20.3% (inactive)
3,CCN(CCCNC(=O)CC(C(=O)N1CCc2ccccc21)n1ccnc1)c1ccccc1 (configuration not stated),-6.9% (inactive)
4,COc1ccc(C2=CC(c3c(C)nn(-c4ccccc4)c3Cl)n3nnnc3N2)cc1OC (configuration not stated),72.4% (active)
5,COc1ccccc1C(=O)Nc1nc2ccc(S(C)(=O)=O)cc2s1,2.7% (inactive)
6,COc1ccc(Cc2nc(-c3cccs3)no2)cc1OC,5.9% (inactive)
7,CCCCN(C)S(=O)(=O)c1ccc(C(=O)Nc2nnc(CSC)o2)cc1,11.6% (inactive)
8,COc1cc([C@@H]2c3cc4c(cc3[C@H](O)[C@H]3COC(=O)[C@H]23)OCO4)cc(OC)c1OC,67.2% (active)
9,Cc1ccc(NC(=O)Cn2c(=O)n(Cc3ccco3)c(=N)c3c4c(sc32)COC(C)(C)C4)cc1,24.6% (inactive)
10,COc1cccc(C(=O)N(CN2CCCC2=O)c2ccccc2OC)c1,-0.2% (inactive)
11,Cc1c(NC(=O)Nc2cccc(Cl)c2)c(=O)n(-c2ccccc2)n1C,-2.1% (inactive)
12,CCOc1ccc(N2C(=O)C3CCCN3C2=O)cc1 (configuration not stated),3.6% (inactive)
13,CC1(C)Oc2ccc3ccc(=O)oc3c2-c2cnoc21,-3.6% (inactive)
14,CCOC(=O)c1ccc2nc(NC(=O)C(C)C)sc2c1,-3.3% (inactive)
15,COc1ccccc1C(=O)Nc1nnc(-c2ccc(F)cc2)o1,4.1% (inactive)
16,CC(=O)Nc1ccc(S(=O)(=O)N2CCN(c3cc(C)ccc3C)CC2)cc1,7.6% (inactive)
17,Cc1nc2ccccc2c2oc(C(=O)NCc3ccccn3)cc12,4.5% (inactive)
18,O=C(Nc1ccc(Nc2ccccc2)cc1)c1ccc(Br)o1,76.8% (active)
19,Cc1cccc(Nc2ccccc2C(=O)O)c1C,3.8% (inactive)
20,O=C(NCc1ccco1)c1sc(=S)n2c1[nH]c(=O)c1ccccc12,82.7% (active)
21,COc1ccc(CNc2nc3c(c(=O)n(Cc4ccc(Cl)cc4)c(=O)n3C)n2C)cc1,26.6% (inactive)
22,O=C(CSc1ccc2nnc(-c3ccccn3)n2n1)NCc1ccc2c(c1)OCO2,-15.3% (inactive)
23,c1ccc(CCN2CN(CCCN3CCOCC3)c3nc4ccccc4n3C2)cc1,-23.9% (inactive)
24,Cc1c(N=Cc2cc3c(cc2Cl)OCO3)c(=O)n(-c2ccccc2)n1C,-3.1% (inactive)
25,CCOC(=O)CNc1ncnc2nc[nH]c12,-3.5% (inactive)

row,SMILES,cytotoxicity
1,O=c1nc(-c2ccccc2)cc(-c2ccccc2)[nH]1,-1.2% (inactive)
2,Cc1cc(C)n2nc(C(=O)NCc3ccco3)nc2n1,11.2% (inactive)
3,CCOc1nc(-c2ccccc2)ccc1-c1noc(-c2ccncc2)n1,5.2% (inactive)
4,CNC(=O)c1ccc(N(Cc2ccccc2)S(C)(=O)=O)cc1,2.3% (inactive)
5,COc1cccc(C2C=C(c3ccc(Br)s3)Nc3ncnn32)c1OC (configuration not stated),-9.3% (inactive)
6,CCc1nnc(NC(=O)c2ccc(S(=O)(=O)N3CCCCC3C)cc2)s1 (configuration not stated),-15% (inactive)
7,O=C(Nc1ccc(N2CCN(C(=O)c3ccco3)CC2)c(Cl)c1)c1cccs1,16.9% (inactive)
8,Cn1c(NCCO)nc2c(c1=O)C1(CCCCC1)Cc1ccccc1-2,8.3% (inactive)
9,Nc1ccccc1OCCOCCOCCOc1ccccc1N,5.3% (inactive)
10,c1ccc2c(c1)oc1c(NCc3ccc4c(c3)OCO4)ncnc12,-2.2% (inactive)
11,Cc1ccc(S(=O)(=O)Nc2ccc(S(=O)(=O)N3CCCC3)cc2)cc1,8.3% (inactive)
12,COc1c(Cl)cc(Cl)cc1/C=N/n1cnnc1,-1.3% (inactive)
13,COc1ccc(-n2nc(C(=O)N3CCC(C#N)CC3)c3c4ccccc4n(C)c3c2=O)cc1,-4.7% (inactive)
14,Cc1ccc(C(=O)CSc2nnc(-c3ccco3)n2Cc2ccccc2)cc1,-16.2% (inactive)
15,COc1ccc(-c2nc3ccccc3s2)cc1O,-5.7% (inactive)
16,Nc1nonc1C(=O)NC(c1ccccc1)c1ccccc1,3.4% (inactive)
17,CCOC(=O)C1(C)NC(c2ccc(N(C)C)cc2)C2C(=O)N(CC)C(=O)C21 (configuration not stated),-12.4% (inactive)
18,CCOc1cccc(C(=O)Nc2cc(-c3nn4c(C)nnc4s3)ccc2C)c1,-4.1% (inactive)
19,O=C1c2ccncc2C(=O)N1C1CCCCC1,-7.2% (inactive)
20,CCN(C(=O)CSc1nnc(Cn2nnc3ccccc32)o1)c1nc(-c2ccccc2)cs1,-7.6% (inactive)
21,COc1cc2c(O)c3c(c(-c4ccc5c(c4)OCO5)c2cc1OC)C(=O)OC3,82.2% (active)
22,C=C(C)COc1ccc(-c2nc(N)ncc2-c2ccc(OC)cc2)c(O)c1,70.7% (active)
